Article PMC4552634, “A New Set of Chemical Starting Points with Plasmodium falciparum Transmission-Blocking Potential for Antimalarial Drug Discovery” (PLoS ONE, 2015)
Where two headings read alike, the source gives them in different places. Hit rate of the full screen: of about 13,000 compounds, about 3,200 (25%) showed an effect of 50% or more. The list shows a part of the results.

Tested on: P. falciparum stage V gametocytes
Design: BacTiter-Glo ATP luminescence viability of purified stage V gametocytes in 384-well plates, per cent inhibition versus DMSO
Conditions: 48 h, 5 µM, inhibitor

Compound	% Inhibition [%]	% Inhibition (% Inhibition) [%]
COc1c(Br)cc(Br)cc1-c1ccc(CN2C3CCCC2CCC3)[nH]1 [TCMDC-138965]	-8.76	–
O=C(NC(Nc1ccc([N+](=O)[O-])cc1)C(Cl)(Cl)Cl)c1ccc(Cl)cc1 (stereo not drawn) [TCMDC-125818]	63.58	–
O=C(N[C@@H](CC1CCCCC1)C(=O)NCCN1CCCCC1)c1ccc(O)c(-c2ccc(Cl)c(Cl)c2)c1 [TCMDC-140862]	10.77	–
CN1CCC(NCc2ccc(-c3cccc(S(=O)(=O)NCC4CCCO4)c3)cc2)CC1 (stereo not shown) [TCMDC-132242]	58.26	–
COC(=O)c1ccc(CC(C)NCC(O)c2cc(Cl)c(N)c(Cl)c2)cc1 (stereo not shown) [TCMDC-131421]	9.503	–
Cc1[nH]c(C)c(-c2ccc(OCc3ccc(OC(F)(F)F)cc3)nc2)c(=O)c1Cl [TCMDC-135271]	11.85	–
Nc1oc2c(CN3CCCCCC3)c(O)ccc2c(=O)c1-c1nc2ccccc2s1 [TCMDC-124554]	-27.76	–
Cc1cc(N[C@@H](Cc2ccccc2)C(=O)NCc2cccs2)nc(Nc2ccccc2)n1 [TCMDC-134734]	-21.51	–
COc1cc2ccccc2c(OC)c1CNCCCCCCNCc1c(OC)cc2ccccc2c1OC [TCMDC-137843]	116.8	–
COc1cc2nc(N3CCC(CNC(=O)c4cccc5cccnc45)CC3)nc(N)c2cc1OC [TCMDC-138181]	14.63	–
CC(C)COc1ccc(Cl)cc1Cc1ccc(-c2nc3ccc(Cl)cc3[nH]2)o1 [TCMDC-136546]	-3.56	–
CCCC(C)c1cnc2nc(N)nc(N)c2c1C (stereo not drawn) [TCMDC-137924]	4.639	–
CC(C)=C(C(=O)OCc1ccccc1)N1C(=O)[C@@H](NC(c2ccccc2)(c2ccccc2)c2ccccc2)[C@H]1[S+]([O-])CC(=O)OC(C)(C)C (stereo partly shown) [TCMDC-139078]	-23.33	–
CCOC(=O)c1ccc(NC(=O)Nc2ccc(-c3ccc(-c4nc5ccccc5[nH]4)cc3)cc2)cc1 [TCMDC-133265]	-0.3523	–
COC(=O)CCCCOc1c(OC)cc(Cc2cnc(N)nc2N)cc1OC [TCMDC-137353]	24.77	–
O=C(O)C(F)(F)F.c1cncc(CCNCc2cccc(-c3ccc(-c4nc5ccccc5[nH]4)s3)c2)c1 [TCMDC-132877]	-12.84	–
Cc1cccc(C=NNc2cc(C)nc3ccc(F)cc23)n1 [TCMDC-142019]	-41.63	–
CCC[C@@H]([C@@H](CC1CCCCC1)C(=O)N[C@H](C(=O)Nc1ccccn1)[C@H](C)CC)N(O)C=O [TCMDC-138122]	-1.104	–
CC(C)N1CCN(C(CN2CCN(CCCOc3cccc4ccccc34)CC2)c2ccc(F)cc2)CC1 (stereo not drawn) [TCMDC-135494]	68.95	–
CCc1c(C)c(C#N)c2nc3ccccc3n2c1NCc1ccco1 [TCMDC-124079]	78.38	–
COc1cc(Nc2nccc(N3CCC(NC(=O)c4cccc(NC(C)=O)c4)C3)n2)cc(OC)c1OC (stereo not shown) [TCMDC-133622]	-17.51	–
N#Cc1cccc(-c2cnc(N)c(-c3nc4ccc(S(N)(=O)=O)cc4[nH]3)c2)c1 [TCMDC-138816]	7.84	–
COc1cccc(CNC(=O)c2ccnc(-c3cccc(CN(C)C4CCN(C)CC4)c3)c2)c1 [TCMDC-134500]	23.23	–

Compound	% Inhibition [%]	% Inhibition (% Inhibition) [%]
Nc1nc(N)c(-c2ccccc2)c(=O)[nH]1 [TCMDC-137349]	4.514	–
c1ccc(-c2cccc(-c3ccccn3)n2)nc1 [TCMDC-123985]	-15.75	–
CCc1ccc(CN(CCCOc2cccc(CC(=O)NCc3cnc[nH]3)c2)Cc2ccc(-n3ccnc3)cc2)cc1 [TCMDC-134288]	15.75	–
O=C(/C=C/c1cccc(Cl)c1)NCCCCCN1CCC(c2c[nH]c3ccccc23)CC1 [TCMDC-139211]	97.27	–
C=CCOc1ccc(-c2c(C)[nH]c(C)c(Br)c2=O)cc1 [TCMDC-135042]	74.1	–
COc1cncc(/C=C/c2cncc(C(=O)NCCc3ccc(Cl)cc3Cl)c2)c1 [TCMDC-134508]	-1.142	–
CCCOc1ccc(N2C(N)=NC(N)=NC2(C)C)cc1 [TCMDC-137702]	-17.71	–
COc1ccc(NS(=O)(=O)c2ccccc2Br)cc1N1CCN(C)CC1 [TCMDC-139092]	-23.57	–
CCN1CCN(C(=O)NC(C(=O)N2CCCC(COc3ccc(Cc4ccccc4)cc3)C2)c2cccs2)C(=O)C1=O (stereo not shown) [TCMDC-139273]	35.06	–
COc1cc2c(cc1S(=O)(=O)c1ccc(NC(=O)Nc3ccc(F)cc3)cc1)CCN(C)CC2 [TCMDC-141793]	32.2	–
CN(Cc1cnc2nc(N)nc(N)c2n1)c1ccc(C(=O)NC(CCC(=O)O)C(=O)O)cc1 (stereo not shown) [TCMDC-125488]	–	31.4
CCOC(=O)C1=C(C)NC(Cn2ccnc2)=C(C(=O)OCC)C1c1ccc(C(C)(C)C)cc1 (stereo not shown) [TCMDC-138170]	12.53	–
Nc1nc2ccc(S(=O)(=O)Nc3ccc(C(=O)N[C@@H](CCC(=O)O)C(=O)O)c(F)c3)cc2c(=O)[nH]1 [TCMDC-137540]	7.521	–
CCCCCCCCc1[nH]c(C)c(Br)c(=O)c1Br [TCMDC-137433]	43.41	–
COc1ccc(CCN(C)CCCCc2ccc(NC(=O)c3cccc4c(=O)c5cc(F)ccc5sc34)cc2)cc1OC [TCMDC-131961]	94.02	–
COC(=O)c1ccc(OCC(O)CO)cc1O (stereo not shown) [TCMDC-123463]	4.056	–
CC[C@H]1CN2CC[C@H]1C[C@H]2[C@H](O)c1ccnc2ccc(OC)cc12 [TCMDC-123485]	-3.295	–
CCCC1(NC[C@@H](O)[C@H](Cc2ccccc2)NC(=O)c2cc(NCC)cc(N3CCCCS3(=O)=O)c2)CC1 [TCMDC-135192]	21.27	–
COc1cc(F)c2ncc(Cl)c(CCN3CCC(NCc4ccc5c(c4)NC(=O)CO5)CC3)c2c1 [TCMDC-135623]	24.82	–
COc1cccc(CNC[C@@H](O)[C@H](Cc2ccccc2)NC(=O)c2cc(C(C)C)cc(N3CCCC3=O)c2)c1 [TCMDC-134130]	14.96	–
COc1ccc(C(c2ccc(N(C)C)cc2)c2ccc(N(C)C)cc2)cc1 [TCMDC-125652]	48.26	–
CC(Nc1cc(-c2ccccn2)nc(-c2ccccn2)n1)c1ccccc1 (stereo not shown) [TCMDC-125420]	24.2	–
COc1cccc(OC)c1OCCCON1C(N)=NC(N)=NC1(C)C [TCMDC-131731]	5.866	–

Compound	% Inhibition [%]	% Inhibition (% Inhibition) [%]
CC(C#N)Cc1ccc(-c2cnc(N)c3cc(-c4ccnc(N)n4)ccc23)cc1 (stereo not drawn) [TCMDC-134547]	15.83	–
C/C=C1\CN2CC[C@H]1C[C@H]2[C@H](O)c1ccnc2ccc(O)cc12 [TCMDC-138272]	3.79	–
Cc1c(C)c2c(c(C)c1O)CCC(C)(CCC(=O)O)O2 (stereo not shown) [TCMDC-131686]	-4.216	–
CN1CC=C(c2c[nH]c3ccc(C(=O)c4nccs4)cc23)CC1 [TCMDC-137277]	17.28	–
O=C(NCCc1cccc(Cl)c1Cl)c1ccc(N2CCN(c3ccncc3)CC2)nc1 [TCMDC-134587]	10.14	–
CS(=O)(=O)c1ccc(CNCc2cccc(-c3ccc(-c4nc5ccc(C(F)(F)F)cc5[nH]4)cc3)c2)cc1 [TCMDC-132902]	-71.66	–
Cc1[nH]c(C)c(-c2ccc(Oc3ccc(OC(F)(F)F)cc3)cc2)c(=O)c1Br [TCMDC-137325]	–	14.7
Cc1ccc(C(=O)Nc2ccc(Nc3ccnc4cc(-c5ccccn5)ccc34)cc2O)cc1 [TCMDC-138205]	115.7	–
Cc1[nH]c(C)c(-c2ccc(Oc3ccc(OC(F)(F)F)cc3)cc2)c(=O)c1Br [TCMDC-138826]	–	69.76
CC(C)N1CCN(C(CN2CCN(CCCOc3ccc(-c4ccccc4)cc3)CC2)c2ccc(F)cc2)CC1 (stereo not shown) [TCMDC-135497]	69.79	–
CC1CCCC(C)N1C[C@@H](O)CNS(=O)(=O)c1cccc(C(F)(F)F)c1 (stereo partly drawn) [TCMDC-134258]	4.939	–
O=C(NC1CCN(CCN2CCC(c3cn(CCO)c4ccccc34)CC2)CC1)c1ccc(-c2ccc(C(F)(F)F)cc2)cc1 [TCMDC-138871]	111.6	–
CC(C)(C)C/C=C\c1ccc(C(=O)NCC2CC2)cc1 [TCMDC-138516]	17.43	–
Cc1nc2c(s1)c(=O)cc(CCc1cccc(F)c1F)n2CC(=O)N(Cc1ccc(-c2ccc(C(F)(F)F)cc2)cc1)C1CCN(C(C)C)CC1 [TCMDC-141264]	113.7	–
OC1CCCN(Cc2ccc(-c3ccc(-c4nc5ccc(F)cc5[nH]4)s3)cc2)C1 (stereo not drawn) [TCMDC-133821]	-16.69	–
O=[N+]([O-])c1ccc(-n2nc(-c3cccnc3)n(Cc3ccco3)c2=S)c(Cl)c1 [TCMDC-135132]	83.46	–
CCCc1cc(Cc2cnc(N)nc2N)cc(OCCCCCC(=O)O)c1OC [TCMDC-137182]	2.989	–
CCOc1ccc2ccccc2c1C(=O)Nc1cc(C)nn1-c1nc(C)cc(=O)[nH]1 [TCMDC-124946]	-19.22	–
Nc1nc(N)c2c(n1)CCc1cc(Br)ccc1-2 [TCMDC-125525]	4.608	–
N#Cc1cc(C(=O)c2cc(Br)ccc2O)cn(C2CCCCC2)c1=O [TCMDC-123629]	-45.84	–
COc1ccc2nccc(NC(=O)N3CCC(NCc4cc5c(F)ccc(F)c5[nH]4)CC3)c2n1 [TCMDC-140784]	-20.31	–
